Whole data set: some 33,000 sequences, median “E-score (-0.5 to 0.5)” near -0.013, cut for the highest 2% near 0.3. What follows is part of a selection rich in the highest values, with near analogues and random picks from the rest.
What follows are sequences tested against T1, Msn1 (UniProt P22148) (assay: PBM E-score (8-mer binding enrichment) (E-score (-0.5 to 0.5)); higher = stronger / more preferred TF binding). Settings: protein concentration: 200 nM; construct: GST-full length.
T1 sequence: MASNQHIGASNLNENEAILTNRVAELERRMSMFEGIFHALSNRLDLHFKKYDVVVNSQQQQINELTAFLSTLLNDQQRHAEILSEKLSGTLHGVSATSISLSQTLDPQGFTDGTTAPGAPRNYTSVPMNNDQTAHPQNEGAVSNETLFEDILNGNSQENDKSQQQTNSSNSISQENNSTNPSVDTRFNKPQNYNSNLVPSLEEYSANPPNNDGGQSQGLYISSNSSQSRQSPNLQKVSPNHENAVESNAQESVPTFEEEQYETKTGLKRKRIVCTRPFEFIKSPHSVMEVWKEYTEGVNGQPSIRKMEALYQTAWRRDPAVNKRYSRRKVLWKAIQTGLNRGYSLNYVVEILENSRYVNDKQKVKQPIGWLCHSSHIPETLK
Summary of the method: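 Each ungapped eight-base word and its reverse complement, pooled, received an E-score from the Universal PBM Analysis Suite. Underlying scans, normalised with masliner, recorded fluorescent anti-GST bound to GST-tagged yeast transcription factors. These were applied at about 100-200 nM to universal all-10-mer Agilent arrays double-stranded by primer extension.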

| Sequence | PBM E-score |
| --- | --- |
| CTATGTCA | 0.167 |
| GATACAAA | 0.313 |
| CGTCCTGA | 0.102 |
| CGTGACAA | 0.309 |
| ATTGTCAA | 0.12 |
| CATATGCC | 0.00819 |
| CTTGTTAA | -0.0116 |
| CGACAAAC | 0.36 |
| CAGTGTCC | 0.348 |
| CTGTCTAA | 0.111 |
| GTCAGACA | 0.323 |
| ATGTCCCC | 0.479 |
| CACACCCC | -0.293 |
| GCCGACAA | 0.117 |
| GTCGCGAC | 0.349 |
| AATGACAC | 0.213 |
| AAATGAAA | 0.305 |
| GCTCAAGA | -0.102 |
| ACACAGGT | 0.0743 |
| GGACAGAA | 0.332 |
| GCATGCCC | 0.101 |
| CACCCTAA | -0.141 |
| ACAAATGC | 0.304 |
| GATTTTCA | 0.209 |
| AATTTGAC | 0.194 |

| Sequence | PBM E-score |
| --- | --- |
| TGTGACAA | 0.377 |
| TAGAAGGA | -0.21 |
| CTGTCCAA | 0.287 |
| ACTTTGTG | 0.0353 |
| CCATTTAC | 0.0112 |
| CCAGACAA | 0.258 |
| GAAGGACC | -0.139 |
| AGGACAAT | 0.483 |
| CCGTTGCA | 0.0113 |
| GGACTTAC | 0.273 |
| AGACATAG | 0.32 |
| CGTAGACC | -0.151 |
| CCTGATAG | -0.222 |
| AGAGACAC | 0.177 |
| CTCTTACC | 0.0706 |
| CGTATTGA | -0.0137 |
| ATTATAAT | 0.307 |
| CCTCCGGA | 0.102 |
| ACGTAGCG | -0.138 |
| CTACATAA | -0.237 |
| TAGGAATA | 0.0598 |
| CATAGACG | 0.194 |
| CGGACCAC | -0.0995 |
| ATGACAGA | 0.137 |
| AAGACACG | 0.248 |

| Sequence | PBM E-score |
| --- | --- |
| GACAAACA | 0.456 |
| CAAGCGCA | 0.185 |
| GACAAGAA | 0.374 |
| ACAGACGA | 0.153 |
| ATCGTTTA | 0.141 |
| GCCTATAA | 0.0368 |
| ACGTCCGC | 0.14 |
| TGTACAAA | 0.392 |
| AGCTACGA | -0.11 |
| GGCGGCCA | -0.161 |
| TAGGGAGA | -0.215 |
| AAATATGA | 0.154 |
| ATTGGTAA | 0.00511 |
| AGCCTGTG | -0.221 |
| CTAGACAG | 0.00829 |
| AAATTTAA | 0.238 |
| CTATTAAA | 0.179 |
| ATTCGGAC | 0.339 |
| GGACACAA | 0.462 |
| AGGACAAG | 0.472 |
| AAGGACGC | 0.167 |
| CTGTGAGA | 0.00231 |
| CTTATGTA | 0.124 |
| CCAAATAC | -0.058 |
| GTGATCTA | 0.00906 |

| Sequence | PBM E-score |
| --- | --- |
| TATACAAA | 0.183 |
| GCTAGGAC | 0.267 |
| CCTGCTAC | 0.017 |
| ATGCTGTC | 0.0368 |
| CCTGCTTC | -0.172 |
| ATATGACC | -0.0751 |
| GAGGGCCA | -0.104 |
| AGCTTGAT | -0.0595 |
| AGGTCCAG | 0.0683 |
| AAGTTGTC | 0.298 |
| CTCCGAGA | 0.152 |
| AATAATAT | 0.33 |
| CACAAGTC | 0.0697 |
| ATTTTGAA | 0.126 |
| GCGACATA | 0.299 |
| ATGTCTCA | 0.446 |
| TACCCGCA | -0.0605 |
| CCAAATTC | 0.0869 |
| CAGAGAAG | -0.18 |
| CCTCTCAG | -0.339 |
| GGACAACA | 0.337 |
| ACGGACGA | 0.0949 |
| CACAGACA | 0.36 |
| GTTGAATA | 0.0705 |
| AATCTGGG | -0.203 |

| Sequence | PBM E-score |
| --- | --- |
| TTGACAAA | 0.266 |
| GGTAACTA | 0.18 |
| TGGCCCCA | -0.338 |
| GTCCGAGA | 0.326 |
| AACAATAC | 0.158 |
| CTCCGACA | 0.174 |
| GATGTCCA | 0.458 |
| CACAATGG | 0.0832 |
| CACACTAC | -0.188 |
| GAATGTGC | -0.148 |
| GAGTCCTA | 0.0172 |
| GGGCCTAA | -0.0118 |
| CTATTGTC | 0.288 |
| GTCCAAAA | 0.318 |
| TACTAATA | 0.0704 |
| AAGGGACC | -0.0619 |
| CTGAGCGA | 0.0585 |
| GACATGCA | 0.276 |
| CGTAGGGA | 0.0214 |
| ACATGTCC | 0.48 |
| GCCTTCGC | -0.098 |
| CCAGCCCC | -0.304 |
| AAGCGAGC | -0.0286 |
| ATGTCAGA | 0.265 |
| AAATTGTA | 0.222 |

| Sequence | PBM E-score |
| --- | --- |
| AGTTATTA | 0.0736 |
| ATGGCTGA | -0.133 |
| GCATGTCC | 0.459 |
| TACGGACA | 0.44 |
| CATACAGG | -0.0332 |
| ATGGGTAA | 0.0578 |
| ACATATTC | 0.34 |
| TAGGTAGA | 0.0723 |
| CACATCCC | -0.14 |
| AAGCAAAG | -0.064 |
| ACAAACAA | 0.277 |
| CACGCCAC | -0.127 |
| CTACAATC | 0.0383 |
| TGCTGACA | 0.125 |
| AGGACCAC | -0.124 |
| AGAGTAAA | -0.0814 |
| GGTGACAC | -0.0303 |
| AGACAGAC | 0.279 |
| GATTTGCA | 0.0983 |
| TACAGAGA | -0.0201 |
| CCGGCCGA | 0.106 |
| AAGCAAGT | 0.00084 |
| CAAATCAA | 0.126 |
| ATCCTTAA | -0.126 |
| GAGGAGCA | -0.184 |

| Sequence | PBM E-score |
| --- | --- |
| GACAGACA | 0.414 |
| TCGGACGA | 0.199 |
| ATAAGTCC | 0.422 |
| CACAATCC | 0.119 |
| AATTCATC | -0.22 |
| GGACTTCA | 0.0504 |
| CCTTTTAC | 0.0837 |
| CTTAGGAC | 0.269 |
| CGATAAAG | 0.119 |
| ACTTAGCG | 0.074 |
| AATCAAAA | 0.089 |
| ATAGACAA | 0.41 |
| ACATGTAA | 0.255 |
| ATCCTACA | -0.189 |
| GTGTCTTA | 0.04 |
| GCGTGTCA | 0.136 |
| ATTATAAA | 0.17 |
| CCAGCTAG | -0.16 |
| CGTTCGCC | -0.0525 |
| GCAGAGCC | -0.149 |
| AAAGTCCA | 0.378 |
| CCTTTCGC | -0.146 |
| CGTGCAGC | -0.0365 |
| CGGAGGAA | -0.131 |
| TCGCAAGA | -0.177 |
